Inconclusive results are not listed. Calls of active or inactive are those of the source. The calls were made as follows, unless noted: active = hit-call score of the fitted dose curve at least 0.9, where 1 is the maximum; inactive = score below 0.9.
Columns and labels:
[1] = CCTE_Shafer_MEA_acute_spike_number: CCTE's Neural Acute Assay for Total Number of Spikes, Shafer Lab (AID 2284008)
In short: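 Total spike count from 40 min recordings before and during compound exposure (0.03-40 uM), given as per-well percent change. Cortical cultures from rat, DIV 13 or 15, 37 C; adaptive detection threshold 8x rms noise.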

[2] = CCTE_Shafer_MEA_acute_firing_rate_mean: CCTE's Neural Acute Assay for Mean Firing Rate, Shafer Lab (AID 2284009);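 also: analyzed for loss of signal so actives lower firing rate relative to DMSO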
In short: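 Percent change in well-mean firing rate was derived from extracellular spikes detected at 8x rms noise (300-5000 Hz band-pass) before and after a 40-min compound exposure. Cultures were primary rat cortical neurons, tested at 0.03-40 uM.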

[3] = CCTE_Shafer_MEA_acute_burst_number: CCTE's Neural Acute Assay for Single-Electrode Bursts, Shafer Lab (AID 2284013)
In short: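 Spontaneous network activity of primary rat cortical neurons was recorded extracellularly on microelectrode arrays at 37 C, with 40-min periods before and during exposure to 0.03-40 uM compound on DIV 13 or 15.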

[4] = CCTE_Shafer_MEA_acute_burst_duration_mean: CCTE's Neural Acute Assay for Mean Burst Duration, Shafer Lab (AID 2284014);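 also: hits are decreases in mean burst duration relative to DMSO controls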
In short: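 Read-out is the per-well percent change in mean burst duration (first to last spike within a single-electrode burst) between 40-min recordings before and after compound. Cultures were primary rat cortical neurons on MEAs, dosed at 0.03-40 uM on DIV 13 or 15.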

[5] = CCTE_Shafer_MEA_acute_per_burst_spike_number_mean: CCTE's Neural Acute Assay for Average Number of Spikes Per Burst, Shafer Lab (AID 2284015);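 also: hits are decreases in mean spikes per burst versus baseline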
In short: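 Percent change in mean spikes per single-electrode burst is compared between a 40 min baseline and a 40 min recording with compound (0.03-40 uM). Cultures were rat cortical neurons on MEA plates at DIV 13 or 15, recorded at 37 C, with DMSO as the negative control.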

[6] = CCTE_Shafer_MEA_acute_interburst_interval_mean: CCTE's Neural Acute Assay for Mean Interburst Interval, Shafer Lab (AID 2284016);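 also: percent change of mean interburst interval versus each well's own pre-dose baseline; curves fitted for decrease in interburst interval relative to DMSO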
In short: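 Percent change in mean single-electrode interburst interval was calculated per well from 40 min recordings before and after compound (0.03-40 uM). Recordings were made at 37 C on rat cortical cultures at DIV 13 or 15, with spikes detected at 8x rms threshold.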

[7] = CCTE_Shafer_MEA_acute_burst_percentage_std: CCTE's Neural Acute Assay for Standard Deviation of Burst Percentage, Shafer Lab (AID 2284018);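 also: fitted in the negative direction so actives lower burst percentage SD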
In short: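 Value is percent change from baseline in the across-electrode SD of spikes-in-bursts percentage, wells with >/= 10 active electrodes. Acute 40-min exposure to 0.03-40 uM on DIV 13 or 15 rat cortical cultures, recorded at 37 C after 40-min baseline.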

[8] = CCTE_Shafer_MEA_acute_per_network_burst_spike_number_mean: CCTE's Neural Acute Assay for Average Number of Spikes in a Network Burst, Shafer Lab (AID 2284019)
In short: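 Read-out is mean spike count per network burst, taken as percent change between a 40-min pre-exposure and a 40-min post-exposure recording per well. Rat primary cortical neurons on MEAs at 37 C, DIV 13 or 15; compounds at 0.03-40 uM.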

[9] = CCTE_Shafer_MEA_acute_per_network_burst_spike_number_std: CCTE's Neural Acute Assay for Standard Deviation of Number of Spikes in a Network Burst, Shafer Lab (AID 2284020);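 also: fitted for decrease in spike-number SD versus DMSO so actives lower it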
In short: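 Spontaneous network activity of primary rat cortical neurons is recorded extracellularly before and after a 40-min compound exposure (0.03-40 uM) at 37 C. The endpoint is the well's percent change in burst spike-number SD.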

[10] = CCTE_Shafer_MEA_acute_per_network_burst_electrodes_number_mean: CCTE's Neural Acute Assay for Mean Number of Electrodes in a Network Burst, Shafer Lab (AID 2284021);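 also: curves fitted for decreases only so hits reduce electrodes per burst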
In short: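 Percent change from baseline was computed as mean electrode count per network burst, comparing 40 min recordings before and during compound (0.03-40 uM) exposure. Cultures were rat cortical neurons at DIV 13 or 15, recorded on MEAs at 37 C with an adaptive 8x rms threshold.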

[11] = CCTE_Shafer_MEA_acute_cross_correlation_area: CCTE's Neural Acute Assay for Area of Cross Correlation, Shafer Lab (AID 2284024);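 also: rat primary cortical neuron networks on 48-well MEA at DIV 13 or 15 with 40 min exposure; area under pooled inter-electrode spike cross-correlation near zero lag as percent change from own baseline; curves fitted for loss of cross-correlation area so actives lower synchrony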
In short: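 Percent change in well-wide cross-correlation area (window around zero lag) between 40 min baseline and 40 min post-compound recordings, 37 C; rat cortical cultures on MEA at DIV 13 or 15, dosed 0.03-40 uM, wells needing >/= 10 active electrodes.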

[12] = CCTE_Shafer_MEA_acute_cross_correlation_HWHM: CCTE's Neural Acute Assay for Cross Correlation at Half Width at Half Maximum, Shafer Lab (AID 2284026);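 also: percent change per well from pre-dose baseline in spike cross-correlogram half width; hits are a decrease in cross-correlogram half width relative to DMSO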
In short: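 Per-well percent change in cross-correlogram half width at half maximum, derived from 40-min recordings before and after compound (0.03-40 uM) at 37 C. Cultures were rat cortical neurons, DIV 13 or 15, with adaptive spike detection at 8x rms.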

[13] = CCTE_Harrill_HTTr_CellCount_MCF7: CCTE's Cell Proliferation Assessment for the High-Throughput Transcriptomics (HTTr) Platform, Harrill Lab (AID 2284012; active = hit-call score of the fitted dose curve at least 0.9, where 1 is the maximum;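 also: cells exposed to compound for six hours; intended direction is loss of nuclei count meaning fewer cells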)
In short: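 MCF7 cells exposed 6 hours to an eight-point dilution series; Hoechst-stained nuclei counted by high-content imaging. Bidirectional curve fitting against DMSO baseline.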

[14] = CCTE_Harrill_HTTr_Apoptosis_MCF7: CCTE's 6-hour Apoptosis Assessment for the High-Throughput Transcriptomics (HTTr) Platform, in MCF-7 cells cultured in DMEM + 10% fetal bovine serum, Harrill Lab (AID 2284011)
In short: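 High-content imaging of CellEvent Caspase 3/7 Green signal follows a six-hour exposure, with eight concentrations per chemical. MCF-7 cells grown in DMEM plus 10% fetal bovine serum; activity fitted in both directions against DMSO.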

[15] = CCTE_Harrill_HTTr_Viability_MCF7: CCTE's 6-hour Cell Viability Assessment for the High-Throughput Transcriptomics (HTTr) Platform, in MCF-7 cells cultured in DMEM + 10% fetal bovine serum, Harrill Lab (AID 2284010)
In short: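 MCF-7 cells in DMEM + 10% FBS, 384-well, exposed 6 h to an eight-point dilution series. Membrane integrity scored by high-content imaging of propidium iodide exclusion; bidirectional fit versus DMSO.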

In the case of CC(=O)OCCC(C)CC(C)(C)C (configuration not stated), the outcome [1] is reported as “inactive”, the outcome [2] is reported as “inactive” and the outcome [3] is reported as “inactive”. For the same compound, the outcome [4] was “inactive”, the outcome [5] was “inactive” and the outcome [6] was “inactive”. For the same compound, the outcome [7] was “inactive”, the outcome [8] was “inactive” and the outcome [9] was “inactive”. The outcome [10] was “inactive”, the outcome [11] was “inactive” and the outcome [12] was “inactive”.
With CCC(C)CCCC(C)(C)O (configuration not stated) the outcome [13] was “inactive”.
In the case of CC1(C)CCC(C)(C)c2cc(C(=O)Nc3ccc(C(=O)O)cc3)ccc21, the outcome [13] is reported as “inactive”.
In the case of O=C1C(c2[nH]c3ccc(S(=O)(=O)O)cc3c2O)=Nc2ccc(S(=O)(=O)O)cc21, the outcome [14] is reported as “inactive” and the outcome [13] is reported as “inactive”.
For CCCCCCCCCCCCOCCO, the outcome [14] was “inactive”.
For Cc1c(Cl)c(=O)oc2cc(O)ccc12, the outcome [13] was “inactive”.
For CCCCCCCCCC=O, the outcome [14] was “inactive” and the outcome [13] was “inactive”.
In the case of O=C(O)COCCN1CCN(C(c2ccccc2)c2ccc(Cl)cc2)CC1 (configuration not stated), the outcome [13] is reported as “inactive”.
With CC1=CCC(O)(C(C)C)CC1 (configuration not stated) the outcome [15] was “inactive” and the outcome [13] was “inactive”.
For C[C@]12CC[C@H]3[C@@H](CCC4=CC(=O)CC[C@@]43C)[C@@H]1CC[C@@H]2C(=O)CO, the outcome [14] was “inactive”.
For NCCCCCCN, the outcome [13] was “inactive”.
For C=O, the outcome [13] was “inactive”.
With Clc1ccc2c(c1)C(N1CCNCC1)=Nc1ccccc1O2 the outcome [14] was “inactive” and the outcome [13] was “inactive”.
For O=C(O)CN(CCN(CC(=O)O)CC(=O)O)CCN(CC(=O)O)CC(=O)O, the outcome [14] was “inactive” and the outcome [13] was “inactive”.
For CC(C)=CCO, the outcome [14] was “inactive”.
For Cc1ccc(C=O)s1, the outcome [15] was “inactive” and the outcome [13] was “inactive”.
In the case of O=C(O)c1ccc([N+](=O)[O-])cc1, the outcome [14] is reported as “inactive”.
With CN(C)CCOCCN(C)C the outcome [15] was “inactive” and the outcome [13] was “inactive”.
For COc1cc2ncnc(Nc3cccc(Cl)c3)c2cc1OC, the outcome [14] was “inactive” and the outcome [13] was “inactive”.
For CNC[C@H](O)c1cccc(O)c1, the outcome [14] was “inactive”.
In the case of CCCc1c(OCCCOc2ccc(OCC(=O)O)cc2)ccc(C(C)=O)c1O, the outcome [15] is reported as “inactive” and the outcome [13] is reported as “inactive”.
With CC(C)C[C@H]1C(=O)N2CCC[C@H]2[C@]2(O)O[C@](NC(=O)[C@@H]3C=C4c5cccc6[nH]c(Br)c(c56)C[C@H]4N(C)C3)(C(C)C)C(=O)N12 the outcome [13] was “inactive”.
For CC(=O)C(=O)O, the outcome [14] was “inactive” and the outcome [13] was “inactive”.
For Cc1c(N(C)C)c(=O)n(-c2ccccc2)n1C, the outcome [14] was “inactive” and the outcome [13] was “inactive”.
In the case of CC(C)Oc1ccccc1O, the outcome [14] is reported as “inactive” and the outcome [13] is reported as “inactive”.
For CCCCNC(=O)NS(=O)(=O)c1ccc(C)cc1, the outcome [13] was “inactive”.
In the case of CCCCN, the outcome [14] is reported as “inactive”.
With O=C(O)c1cn(C2CC2)c2cc(N3CCNCC3)c(F)cc2c1=O the outcome [15] was “inactive” and the outcome [13] was “inactive”.
With COc1ccc(O)cc1 the outcome [14] was “inactive” and the outcome [13] was “inactive”.
With CC(C)[C@H]1CC[C@@H](C)CC1=O the outcome [14] was “inactive” and the outcome [13] was “inactive”.
For Cc1ccc(C=O)cc1, the outcome [15] was “inactive” and the outcome [13] was “inactive”.
For CCN(CC)c1ccc2c(-c3ccccc3C(=O)O)c3ccc(=[N+](CC)CC)cc-3oc2c1, the AC50 [15] was 394 nM (active) and the outcome [13] was “inactive”.
For Cc1ccc(C(=O)c2cc(O)c(O)c([N+](=O)[O-])c2)cc1, the outcome [14] was “inactive”.
In the case of CC(CN1c2ccccc2Sc2ccccc21)N(C)C (configuration not stated), the outcome [14] is reported as “inactive”.
With Clc1ccc(Cl)c(Cl)c1Cl the outcome [14] was “inactive” and the outcome [13] was “inactive”.
In the case of CNCCCC12CCC(c3ccccc31)c1ccccc12, the outcome [14] is reported as “inactive” and the outcome [13] is reported as “inactive”.
With O=C(O)c1ccc(C(=O)O)cc1 the outcome [13] was “inactive”.

Reference: PubChem BioAssay (EPA / NIEHS)
